A selection: hits, their analogues and other compounds. The true share with any hit is near 5.5%.
RORgamma inh – blocks mouse ROR gamma transcriptional activity; 310,000 compounds, 5.4% hits; Drosophila S2 Gal4-RORgamma UAS-luciferase reporter, 20 h; Potency, µM (top dose mostly 53.6 µM), for the others: at the top dose activity change, negative = inhibition, usual class: inhibitors; P51450; AID 2551; also: potency is read from the fitted curve at half-maximal effect; % is scaled to controls: 0 for no effect and ±100 for the full control effect; nearly all actives have a fitted effect of over 60% in size
Target sequence (P51450 whole entry, looked up, the tested form may be a part): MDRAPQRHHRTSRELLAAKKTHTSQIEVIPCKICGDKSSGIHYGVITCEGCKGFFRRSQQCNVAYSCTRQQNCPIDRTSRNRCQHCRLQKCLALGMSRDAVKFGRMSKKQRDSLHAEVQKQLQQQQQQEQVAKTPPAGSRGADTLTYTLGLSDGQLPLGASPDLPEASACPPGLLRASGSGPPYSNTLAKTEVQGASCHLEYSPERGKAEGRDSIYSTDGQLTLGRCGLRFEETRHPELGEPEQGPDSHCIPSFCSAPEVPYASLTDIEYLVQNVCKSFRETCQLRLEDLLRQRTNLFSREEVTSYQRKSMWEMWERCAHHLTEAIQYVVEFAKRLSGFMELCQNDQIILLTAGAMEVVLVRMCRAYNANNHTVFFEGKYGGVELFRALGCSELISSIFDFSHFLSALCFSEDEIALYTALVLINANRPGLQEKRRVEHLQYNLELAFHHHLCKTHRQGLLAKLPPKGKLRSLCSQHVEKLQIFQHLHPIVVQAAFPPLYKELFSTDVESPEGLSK
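Luciferase reporter read in Schneider cells carrying Gal4-RORγ (mouse) and UAS-Photinus luciferase; cells given compound 1 h before 700 uM copper sulfate induction, then incubated 20 h at ambient temperature.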
MBNL1-CUG inh – inhibitors of human MBNL1 binding to CUG repeat RNA | Q9NR56 | Potency, µM (top dose mostly 57.5 µM), inactives show top-dose activity change, negative = inhibition, most hits filed as inhibitors | AID 2675 | TR-FRET MBNL1-His/biotin-(CUG)12 binding, 665/545 ratio | 280,000 compounds, 0.036% hits; active = well fitted inhibition curve with a large enough effect in the signal ratio, with a control signal flat, not every such curve was filed as active; inconclusive = small, poorly fitted or top-dose-only effect, or effect the other way, or a change in a side signal; inactive = no such curve, though single readings can be large or run the other way; the % refers to the signal ratio; also: potency is read from the fitted curve at half-maximal effect; % is scaled to controls: 0 for no effect and ±100 for the full control effect
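MBNL1-His + Biotin-(CUG)12, cpd titration 92 nM–58 uM; Tb anti-His Ab 0.055 ng/ul, SA-XL665 5 nM (final); 60 min RT; ratiometric 665/545 nm, Ex 340 nm; normalized to buffer and full-complex controls.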
CBFb RUNX1 block – CBF-beta/RUNX1 interaction disruption; 230,000 tested, under 10 active; Potency, µM (series often up to 59.8 µM), for the others: top-dose activity, negative = inhibition, most hits filed as inhibitors; Q01196+Q13951; AID 1477; AlphaScreen CBFb-His/RUNX1-biotin binding, biochemical; also: % of control where 0% means no effect
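Inhibition was taken as any reduction in AlphaScreen signal from the CBF-beta–RUNX1 pair (His and biotin tags, 30 nM each), measured after compound (15 min) and bead (90 min) incubations at room temperature.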
Six1-Eya2 blk – inhibitors of human Six1/Eya2 interaction | 360,000 compounds, 0.56% hits | Q15475+O00167 | activity change, % (test concentration not listed) | AlphaScreen GST-Six1/His-Eya2 binding, biochemical; stronger effect = lower value; in the data active = activity change below about -65%; inconclusive = mostly about -30% to -63%; also: % is scaled to controls: 0 for no effect and ±100 for the full control effect
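AlphaScreen luminescence read after one hour at 37 °C in darkness. Pin-transferred compounds met GST-Six1 and His-Eya2 protein (5X stock 250 nM/500 nM) plus glutathione donor and Ni-chelate acceptor beads (5X, 50 ug/mL).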
Gal4-VP16 FLuc – inhibits Gal4-VP16 luciferase reporter, ROR gamma counter-screen. Drosophila S2 Gal4-VP16 UAS-luciferase, luminescence, 20 h. Potency, µM (top dose mostly 53.6 µM), for inactives: at the top dose activity, negative = inhibition, usual class: inhibitors. 310,000 compounds, 3.5% hits. AID 2546;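 also: Gal4-VP16 expression switched on by copper sulfate through the metallothionein promoter; potency is read from the fitted curve at half-maximal effect; % is scaled to controls: 0 for no effect and ±100 for the full control effect; nearly all actives have a fitted effect of over 50% in size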
CtBP-E1A blk – inhibitors of CtBP/E1A interaction; AlphaScreen GST-E1A/His-CtBP binding, 1536-well; stronger effect = lower value; activity change, % (concentration not given with the values); AID 651724; 340,000 compounds, 0.49% hits; in the data active = activity change below about -65%; inconclusive = mostly about -30% to -63%; also: % is scaled to controls: 0 for no effect and ±100 for the full control effect
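Protein mix (5X: 125 nM each GST-E1A, His-CtBP) was incubated with pinned compound 2 h at 37 deg C in dark, in 50 mM Tris pH 8.0 buffer with 300 mM NaCl. Glutathione donor and nickel acceptor beads followed; AlphaScreen signal read after 1 h.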
The depositor's hits bear a star; ? = inconclusive; . = no result given; [ ] = remark or other dose. Unless noted, calls follow the shape of the dose curve; as a rule, active = well fitted curve in the direction sought with a large enough effect; inconclusive = small, poorly fitted or top-dose-only effect, or another doubt; inactive = no such curve, though single readings can be large; an effect the other way counts as inactive or inconclusive.

SMILES | RORgamma inh | MBNL1-CUG inh | CBFb RUNX1 block | Six1-Eya2 blk | Gal4-VP16 FLuc | CtBP-E1A blk
COc1ccccc1NC(C)=O | -14.9% | 3.9% | -6.2% | -1.2 | -0.5% | 2.9
Cc1ccc(N2CC(C(=O)OCC(=O)Nc3ccccc3C)CC2=O)cc1 (configuration not stated) | . | . | . | 1.6 | . | .
COc1ccc(COC(=O)c2ccc(C)c(S(=O)(=O)N3CCOCC3)c2)cc1F | . | . | . | 5.7 | . | -6.5
N/C(=N/OC(=O)c1cccc([N+](=O)[O-])c1)c1cccc([N+](=O)[O-])c1 | 6.1% | 9.8% | 1.3% | -3.7 | -9.8% | 0.3
Cc1sc(NC(=S)NC(=O)c2ccc(C(C)(C)C)cc2)c(C#N)c1C | 0.562µM* | -2.6% | -7.1% | -4.6 | 11.2µM* | -4.9
CCCCc1ccc(S(=O)(=O)NC(=O)C2(C)CCN2C(=O)CC2CC2)cc1 (configuration not stated) | . | . | . | 11.8 | . | -24.0
Cc1cccc(Cl)c1OCCCCn1ccnc1 | 15.8µM* | 1.4% | -0.3% | -9.8 | 19.5% | -7.8
COc1ccc(C2NN=C(c3ccc(C)cc3)S2)cc1 (configuration not stated) | ? | 4.0% | . | -1.1 | 7.08µM* | .
CCCCc1nc2c(c3c1C[C@H](C)OC3)CN(C(=O)c1cccnc1)CC2 | . | . | 5.9%[13.1 µM] | . | . | .
COC(=O)c1[nH]c2ccc(C)cc2c1NC(=O)CN1CCN(c2ccc(F)cc2)CC1 | -43.2% | -4.5% | -10.3% | -2.8 | 12.6µM* | -2.5
Cc1ccc(NC(=O)c2ccc3c(c2)OCCO3)cc1C | 5.01µM* | -0.1% | . | -3.9 | ? | 2.3
Cc1onc(-c2ccc(Cl)cc2)c1-c1ccnc(SCC(=O)Nc2cc(Cl)cc(Cl)c2)n1 | ? | 2.0% | 10.1% | 2.2 | -0.3% | -3.8
NC(=S)N/N=C/c1ccc(-c2cccc([N+](=O)[O-])c2)o1 | 1µM* | ? | 1.1% | ? | 4.47µM* | ?
CCOC(=O)N1CCN(S(=O)(=O)c2ccc(C(=O)NNc3nc4c(C)cccc4s3)cc2)CC1 | 10µM* | 47.7% | 6.1%[2.36 µM] | -13.6 | 5.01µM* | -0.8
O=C(Cc1cccc2ccccc12)Nc1nc2ccccc2[nH]1 | 7.94µM* | -2.4% | -2.3% | 26.6 | 8.91µM* | 41.5
CC1CN(C(=S)NC(=O)c2ccco2)CC(C)O1 (configuration not stated) | 3.98µM* | ? | 1.0% | -0.2 | 20µM* | -0.3
C/C(=N\Nc1ncc(Cl)cc1Cl)c1ccc(N2CCOCC2)cc1 | 5.01µM* | -2.2% | ? | -8.1 | ? | -0.2
COc1cc(/C=C/C(=O)c2ccc(O)cc2O)ccc1O | ? | . | 12.0% | . | -23.7% | .
COc1cc(C(O)c2nc3ccccc3s2)cc(OC)c1OC (configuration not stated) | ? | 0.8% | 16.4% | 10.0 | 10µM* | .
Cc1ccc([C@H]2N[C@]3(CCCN(Cc4ccc(C(F)(F)F)cc4)C3=O)[C@H]3C(=O)N(Cc4ccccc4)C(=O)[C@@H]23)cc1 | . | . | . | -29.5 | . | ?
S=C(Nc1ccccc1Cl)NC1CCC(NC(=S)Nc2ccccc2Cl)CC1 (configuration not stated) | -30.7% | 4.2% | 11.4% | 5.8 | 0.4% | -0.2
CS[C@@H]1SC[C@H]2C(=O)N(C)C(C(C)C)C(=O)OC[C@@H](NC(=O)c3cnc4ccccc4n3)C(=O)N[C@@H](C)C(=O)N(C)[C@H]1C(=O)N(C)C(C(C)C)C(=O)OC[C@@H](NC(=O)c1cnc3ccccc3n1)C(=O)N[C@@H](C)C(=O)N2C (some centres not stated) | 0.0398µM* | . | 9.4% | . | -1.3% | .
Cc1ccc(S(=O)(=O)CC#CCOC(=O)c2ccc([N+](=O)[O-])cc2)cc1 | 10µM* | ? | 7.4% | . | ? | .
O=C(OCc1c(F)cccc1Cl)c1cccnc1Cl | -7.2% | 2.2% | . | 28.4 | -4.7% | 25.6
O=[N+]([O-])c1cccc(-c2ccc(/C=N/NC(=S)Nc3cccc(F)c3)o2)c1 | 0.891µM* | 6.5% | -19.6% | -20.3 | 7.08µM* | -7.9
SMILES | RORgamma inh | MBNL1-CUG inh | CBFb RUNX1 block | Six1-Eya2 blk | Gal4-VP16 FLuc | CtBP-E1A blk
CN(C)NC(=S)NC(=O)C12CC3CC(CC(C3)C1)C2 | 1µM* | -5.2% | -1.0% | 7.7 | 2.82µM* | 6.4
S=C(NCC(c1cccnc1)N1CCOCC1)NC1CCCCC1 (configuration not stated) | -15.4% | -0.1% | -5.0% | 4.5 | -7.1% | 8.1
CCN(CC)c1ccc2c(C)c(Cl)c(=O)oc2c1 | 11.4% | -6.2% | 2.5% | 79.4 | 2.8% | 19.5
CCN1C[C@@H]2[C@@H]3C(=O)N(C)C(=O)[C@@H]3[C@](CC)(C1=O)N2C(=O)c1ccc(F)cc1 | . | . | . | -1.3 | . | 7.4
Cc1cc(C)n(CCC(=O)N/N=C/c2ccc(O)cc2)n1 | 5.0% | 5.1% | -2.5% | -8.0 | -0.4% | 3.1
COc1cc(/C=N/n2cnnc2)ccc1OC(=O)c1cccnc1 | ? | ? | 10.5% | -2.0 | 11.2µM* | -3.3
C[C@H]1C=C2C=C[C@H](C)[C@H](CC[C@@H]3C[C@@H](O)CC(=O)O3)[C@H]2[C@@H](OC(=O)[C@@H](C)CCO)C1 | 40.6% | . | 14.3%[21.7 µM] | . | 2.1% | .
CC(=O)c1nn(-c2ccc(C(F)(F)F)cc2)c(=O)[nH]c1=O | -1.0% | 15.7% | . | 7.8 | -3.6% | 1.4
N#Cc1ccc(/C=C\c2nccc3c2[nH]c2ccccc23)cc1 | 0.447µM* | 10.9% | ? | 16.5 | 2.24µM* | 31.6
C=CCOC(=O)N1CCC2CC1c1c(-c3ccc(C(F)(F)F)cc3)cccc12 (configuration not stated) | . | . | . | 9.2 | . | 5.9
CCc1ccccc1NC(=O)NC1CC2CCC(C1)N2Cc1cccs1 (configuration not stated) | 16.8% | 0.5% | 1.1% | -1.0 | -6.0% | 6.7
C(/CCc1ccccc1)=N\Nc1nc2ccccc2[nH]1 | 11.2µM* | . | ? | -12.6 | -25.5% | .
O=c1c2cc(Br)ccc2nc(-c2cccc(C(F)(F)F)c2)n1O | 3.55µM* | -1.0% | 1.7% | -8.6 | 20µM* | 0.6
Cc1ccc(-c2csc(N(CCCN(C)C)C(=O)c3ccco3)n2)cc1 | 0.631µM* | -19.5% | 4.4% | -19.7 | 3.55µM* | -15.8
CCSc1nnc(NC(=O)c2nc(S(=O)(=O)Cc3ccc(F)cc3)ncc2Cl)s1 | ? | 10.1% | . | 13.0 | 11.2µM* | 1.1
O=C(N/N=C\C=C\c1ccc(Br)cc1)c1ccc2c(c1)OCO2 | 12.6µM* | -1.1% | . | -4.1 | 4.47µM* | 1.5
Oc1ccc2ccccc2c1C=NCc1cn2ccsc2n1 | ? | ? | -25.7% | -17.4 | 12.6µM* | 5.8
COc1ccc(CNC(=O)C(c2ccco2)N(C(=O)c2snc(C(N)=O)c2N)c2ccccc2OC)cc1 (configuration not stated) | 0.2% | 14.2% | . | 15.0 | -4.2% | 18.9
COc1ccc2c(c1)C(=O)[C@@H](OC(=O)N[C@H](C)C1CCCCC1)[C@H](c1ccc(OC)c(Br)c1)O2 | -9.8% | . | 9.9% | . | -5.7% | .
CC(C)c1ccc(/C=C2\NC(=S)N(Cc3cccnc3)C2=O)cc1 | 7.94µM* | -1.3% | 7.9% | -15.1 | -20.5% | 1.0

From PubChem
